Drawing on PubChem BioAssay AID602438 (Sanford-Burnham Center for Chemical Genomics, 2012), this text covers inhibition for 25 compounds.

In all, about 360,000 compounds went through this assay and about 3,100 (0.86%) were called active. This is one part of a sample in which actives are shown more often than they occur. Values without a mark were called inactive.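 Rule for the calls: active = inhibition or corrected inhibition above about 18%, plus a signal ratio from 0.5 to 1.5 (limit read from the data, passing the limit was not always enough); inactive = the rest.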

The target in the test is Neuropilin-1 (Homo sapiens) (UniProt O14786). Kind of test: modulators of CendR peptide binding to NRP-1, primary screen, biochemical, fluorescence polarization, uHTS (AID 602438). The conditions noted are these: FAM-RPARPAR peptide binding to NRP-1, fluorescence polarization; at 25 µM; hits give high values.
Chain of Neuropilin-1 (Homo sapiens) (O14786 whole entry, looked up): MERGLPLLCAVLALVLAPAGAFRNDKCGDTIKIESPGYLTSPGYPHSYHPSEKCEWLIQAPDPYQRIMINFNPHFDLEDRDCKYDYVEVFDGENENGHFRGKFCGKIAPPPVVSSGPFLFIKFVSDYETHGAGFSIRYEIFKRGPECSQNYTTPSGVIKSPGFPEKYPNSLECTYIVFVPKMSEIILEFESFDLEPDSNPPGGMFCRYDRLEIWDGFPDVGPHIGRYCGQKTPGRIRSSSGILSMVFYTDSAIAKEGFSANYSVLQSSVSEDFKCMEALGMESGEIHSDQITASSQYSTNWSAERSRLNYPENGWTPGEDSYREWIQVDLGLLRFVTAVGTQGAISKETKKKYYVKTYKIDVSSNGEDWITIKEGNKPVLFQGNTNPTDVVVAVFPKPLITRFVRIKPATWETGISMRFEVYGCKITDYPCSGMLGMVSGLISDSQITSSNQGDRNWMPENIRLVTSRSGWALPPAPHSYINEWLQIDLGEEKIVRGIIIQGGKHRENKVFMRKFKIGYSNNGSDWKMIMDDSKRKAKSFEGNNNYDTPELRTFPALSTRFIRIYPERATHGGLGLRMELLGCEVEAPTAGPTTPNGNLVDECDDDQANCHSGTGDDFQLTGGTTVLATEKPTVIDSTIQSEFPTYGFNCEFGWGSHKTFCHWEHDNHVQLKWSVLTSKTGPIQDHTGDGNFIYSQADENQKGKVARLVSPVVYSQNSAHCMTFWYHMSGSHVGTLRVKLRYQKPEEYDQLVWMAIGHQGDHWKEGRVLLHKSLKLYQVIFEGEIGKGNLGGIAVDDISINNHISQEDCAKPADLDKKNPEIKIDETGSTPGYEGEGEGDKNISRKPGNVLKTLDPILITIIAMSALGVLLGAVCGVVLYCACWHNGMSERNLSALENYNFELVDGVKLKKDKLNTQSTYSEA
A word on the inhibition: it is the change of the read-out against control, counted positive when it falls. On to `Cc1ccc(Cn2nnnc2CN2CCC(n3nnc4ccccc43)CC2)cc1`, for which the inhibition was 25.7% (active).

Consider `COC(=O)C1=C(c2cccc(OCc3ccccc3)c2)C[C@@H]2CC[C@H]1N2C(=O)NNCc1ccccc1`, for which the inhibition is 8.8%.

For `COC(=O)[C@@H]1C(OC(=O)c2ccccc2)CC2CCC1N2C` (stereo not given in full), the inhibition was -1.6%. As for `CN1CCN(C(=O)COc2ccc(C(C)(C)C)cc2Br)CC1`, the figure is 10%; as for `Cc1ccc(S(=O)(=O)N(C)c2ccc(C(=O)NCC3(N(C)C)CCCCC3)cc2)cc1`, -2%; as for `COC(=O)C1=C(c2ccc(C(C)=O)cc2)C[C@@H]2CC[C@H]1N2C(=O)NCCNC(C)=O`, 34.8% (active).

`NCCc1c[nH]c2ccc(O)cc12`: the inhibition was 10.4%.

Turning to `CN(C)P(=S)(Nc1ccccc1)C(Cl)(Cl)Cl` (stereo not given), the inhibition was 7.8%. Then `COC(=O)C1=C(c2ccc3ccccc3c2)C[C@@H]2CC[C@H]1N2C(=O)NCCO`, with -3.3%; and `COc1ccccc1C1=NCc2nnc(CSC)n2-c2ccc(Cl)cc21`, with 10.2%; and `COC(=O)C1=C(c2ccccc2)C[C@@H]2CC[C@H]1N2C(=O)NCc1ccco1`, with -16.6%.

Take `COC(=O)C1=C(c2cc3ccccc3s2)C[C@@H]2CC[C@H]1N2C(=O)NCCO`: the inhibition is -10.5%. For `O=c1[nH]c2ccccc2n1C1CCN(C(c2ccnc3ccccc23)c2nnnn2Cc2ccccc2)CC1` (stereo not given), the inhibition is 6.4%. With `CCC(=NCCc1ccccc1)c1c(O)n(C2CCCCC2)c(=O)[nH]c1=O`, the inhibition was 24% (active). Then `COC(=O)C1=C(c2ccccc2)C[C@@H]2CC[C@H]1N2C(=O)N1CCCCC1`, with 32.5% (active); and `CC(C)c1ccc(OCC(=O)N2CCN(C)CC2)c(Br)c1`, with 13.4%; and `CCC(C)(O)C(=O)OC1C(=O)OC2CC3C(C)=CC(=O)C(O)C3(C)C3C4(O)OCC23C1C(C)C4O` (stereo not given), with 9.9%. For the compound `CCN1c2nc3c(C)cccn3c(=O)c2CC2(C(=O)N(C)C(=O)N(C)C2=O)C1C` (stereo not given), the inhibition is 10.7%.

In the case of `Cc1ccc(OC(=O)N(C)C[C@@H]2OCc3cnnn3CCCC(=O)N([C@H](C)CO)C[C@@H]2C)cc1`, the inhibition is 9.5%.

Regarding `CCOC(=O)[C@]12Cc3ccccc3[C@H]1N(C1CCCCC1)C(=O)c1cc(OC)ccc12`, the inhibition is 2.7%. As to `O=c1[nH]c2ccccc2n1C1CCN(C(c2ccccc2)c2nnnn2Cc2ccccc2)CC1` (stereo not given), the inhibition was 11.2%. As for `CCCCCn1c(=O)c(C(=O)Nc2c(C)n(C)n(-c3ccccc3)c2=O)c(O)c2ccccc21`, the inhibition is 3.5%. For the compound `CCCCCCN=C(CC)c1c(O)n(CCCC)c(=O)[nH]c1=O`, the inhibition was -5.7%. As for `CC(C)c1ccc(OCC(=O)N2CCCN(C)CC2)cc1`, the figure is 28.1% (active); as for `CC(=O)c1c(O)n(C2CCCCCC2)c(=O)[nH]c1=O`, -12.9%.
